Bioassay records as filed in PubChem.
HT1080 IDH1KD tx = qHTS for induction of synthetic lethality in tumor cells producing 2HG: qHTS for the HT-1080-IDH1KD cell line | HT-1080 IDH1 knockdown viability, ATP luminescence, 48 h | Potency, µM (highest dose often 46.1 µM), without a hit: top-dose activity, negative = toxicity, actives largely listed as cytotoxic | 360,000 tested, 2% active;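 further: potency means the concentration at half of the fitted maximal effect; 0% = DMSO wells and -100% = cell-free medium wells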
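Luminescent ATP read-out (CellTiter-Glo, 10 min at room temperature) after 48 h compound exposure at 37 °C gave viability of IDH1-knockdown HT-1080 cells. Activity was normalised to DMSO and cell-free wells, then fitted as concentration-response curves.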
DT40 TDP1 CPT = qHTS for Inhibitors of human tyrosyl-DNA phosphodiesterase 1 (TDP1): qHTS in cells in presence of CPT; chicken DT40 Tdp1-/-;hTDP1 cells + 20 nM CPT, ATP luminescence, 48 h; 420,000 tested, 12% active; Potency, µM (doses to about 46.2 µM), for the others: at the top dose activity change, negative = growth inhibition, most hits filed as inhibitors; AID 686979, 2013; further: potency means the concentration at half of the fitted maximal effect; nearly all actives have a fitted effect of over 55% in size
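Cell growth measured by CellTiter-Glo luminescence after a minimum 48 h, 37 C compound exposure with 20 nM CPT in Tdp1-knockout DT40 cells stably expressing hTDP1, seeded 400/well; qHTS titration format.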
DT40 TDP1 no CPT = qHTS for Inhibitors of human tyrosyl-DNA phosphodiesterase 1 (TDP1): qHTS in cells in absence of CPT; AID 686978, 2013; DT40 Tdp1-/- hTDP1 cells, no CPT, ATP luminescence, 48 h; Potency, µM (series often up to 46.2 µM), inactives show at the top dose activity change, negative = growth inhibition, usual class: inhibitors; 420,000 tested, 15% active; further: potency means the concentration at half of the fitted maximal effect; nearly all actives have a fitted effect of over 55% in size
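Luminescent ATP content (CellTiter-Glo) served as the growth readout. Knockout chicken DT40 cells expressing human TDP1 were exposed to compounds without camptothecin for a minimum 48 hr at 37 °C.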
IL1B secr inh = qHTS for Inhibitors of Inflammasome Signaling: IL-1-beta AlphaLISA Primary Screen; THP-1 LPS/ATP IL-1B secretion, AlphaLISA, 16 h; hits give low values; 360,000 tested, 4.7% active; activity change, % at 57.5 µM; in the data active means activity change below about -50%; inconclusive means mostly about -30% to -49%
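THP-1 cells pretreated 1 hr with compounds (up to 57.5 uM final), then stimulated with LPS (250 ng/mL final) plus ATP (1.25 mM final); secreted IL-1B measured by AlphaLISA after 16 hr, decreased signal indicating inhibition.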
HT1080-NT tox = qHTS for induction of synthetic lethality in tumor cells producing 2HG: qHTS for the HT-1080-NT fibrosarcoma cell line; HT-1080-NT fibrosarcoma viability, CellTiter-Glo ATP luminescence, 48 h; Potency, µM (titrated, usually from 46.1 µM), inactives show at the top dose activity, negative = less viability, actives largely listed as cytotoxic; 360,000 tested, 1.6% active; AID 686970, 2013;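 further: NT is the 2HG producing partner of a matched IDH1 knockdown line; potency means the concentration at half of the fitted maximal effect; 0% = DMSO-treated cells and -100% = media-only wells without cells; nearly all actives have a fitted effect of over 55% in size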
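Compounds were tested in concentration-response format on HT-1080-NT cells for 48 hours at 37 degrees C. Cell viability came from CellTiter-Glo luminescence; curves were classified by r2, response magnitude and activity.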
The depositor's hits bear a star; i = inactive; ? = inconclusive; . = not tested or not shown. The list is not random: actives were taken first. Their share in the collection is about 19%. Unless noted, the call rests on the fitted dose curve; in most records, active means well fitted curve in the direction sought with a large enough effect; inconclusive means small, poorly fitted or top-dose-only effect, or another doubt; inactive means no such curve, though single readings can be large; an effect the other way counts as inactive or inconclusive. Unless noted, on the % scale 0 is the no-effect control and ±100 the full control effect.

SMILES	HT1080 IDH1KD tx	DT40 TDP1 CPT	DT40 TDP1 no CPT	IL1B secr inh	HT1080-NT tox
O=S(=O)(Nc1nc2ccccc2nc1-[n+]1cccc(N=C([O-])c2ccc(Cl)cc2)c1)c1ccccc1	2%	?	?	-73*	1%
NC(=O)c1ccc(NC(=O)CNC(c2ccccc2)c2ccccc2)cc1	0%	4%	3%	47	7%
COC(=O)C1=C(C)N(Cc2ccccc2)C(=O)N[C@H]1c1cccc(F)c1	-3%	-18%	-27%	3	-3%
O=C(NCC(c1cccnc1)N1CCc2ccccc2C1)C(=O)Nc1ccc(F)cc1F (stereo not given)	.	15µM*	18µM*	.	.
CCCCCCn1cnc2c(c1=O)c1nc3ccccc3nc1n2/N=C/c1ccco1	1%	?	18µM*	-28	11%
Cc1cccc(N2CCN(C(=O)CCc3nc4ccccc4[nH]3)CC2C)c1 (stereo not given)	1%	?	?	-8	0%
O=C(CCC(=O)Nc1ccc(Br)cc1)N/N=C/c1ccccc1O	13µM*	?	6.5µM*	144	10µM*
CCOC(=O)/C(=N\Nc1cc(Cl)ccc1Cl)N1CCN(CC)CC1	?	21µM*	?	6	?
Cc1cc([N+](=O)[O-])ccc1NC(=O)CN1C2CCC1CC(NC(=O)NC13CC4CC(CC(C4)C1)C3)C2 (stereo not given)	-10%	15µM*	5.2µM*	?	-3%
Cc1ccc(CN(C(=O)COc2cccc([N+](=O)[O-])c2)c2ccccn2)cc1	.	?	21µM*	.	.
COc1cccc(C(=O)Oc2cc3c4c(c2)C(C)=CC(C)(C)N4C(=O)C3=O)c1	4.5µM*	3.7µM*	3.7µM*	29	7.1µM*
CNC(=O)CSc1cn(CC(=O)N2CCCCCC2)c2ccccc12	.	-16%	-15%	.	.
CC(=O)Nc1cccc(-c2csc(N)n2)c1	7%	3%	0%	-4	2%
CC(C)Oc1ccc(CCN=C(N)N=C(N)N)cc1Cl	23µM*	10µM*	12µM*	-18	-19%
O=c1c2ccccc2ncn1CCCOc1ccccc1[N+](=O)[O-]	12%	?	?	-22	8%
COc1cc(NC(=O)c2nc(-c3ccncc3)no2)cc(OC)c1OC	.	-28%	?	.	.
CCC(C)(C)NC(=O)C(c1ccc(OC)cc1)N(Cc1cccs1)C(=O)CCC(=O)Nc1cc(C)on1 (stereo not given)	-22%	18µM*	?	-8	-6%
CCOC(=O)C1(C)CCN1C(=O)c1cccc(C(F)(F)F)c1 (stereo not given)	11%	-26%	-26%	29	9%
COc1cc(OC)c(S(=O)(=O)Nc2ccc(C(=O)O)cc2)cc1S(=O)(=O)Nc1ccc(C(=O)O)cc1	23%	3%	-10%	2	?
CCN(C(=O)CCc1nc(-c2ccc(C)cc2)no1)c1cccc(Cl)c1	.	21µM*	?	.	.
CC(=O)N1N=C(c2ccncc2)OC12CCCC2	0%	-7%	-9%	-9	1%
Cc1ccc(-c2ccc([C@H]3[C@H]4C=CC[C@@H](C)[C@@H]4C(=O)N3Cc3ccccc3)c(F)c2)cc1	-14%	?	?	22	-6%
CCCCOCCCn1c(-c2ccco2)nc2nc3ccccc3nc21	-8%	?	21µM*	-29	-2%
COC(=O)N1C(=O)[C@@](Cc2ccccc2)(c2ccccc2)N1C(=O)OC	-12%	?	18µM*	-95*	-24%
COc1ccccc1C(=O)Nc1cccc(OCc2cc(=O)n3c(C)csc3n2)c1	.	16µM*	23µM*	.	.
SMILES	HT1080 IDH1KD tx	DT40 TDP1 CPT	DT40 TDP1 no CPT	IL1B secr inh	HT1080-NT tox
Cc1ccc(CN2CCN(Cc3nc(C(C)C)cs3)CC2CCO)cc1 (stereo not given)	3%	?	12µM*	2	-25%
Cc1ccc(NCc2ccccc2O)cc1C	-9%	?	-28%	-16	-16%
CCCCC1C(=O)CC[C@H]2[C@@H]1CC(=O)[C@@H]2C/C=C\CCCC(=O)O (stereo not given in full)	?	?	21µM*	?	?
CCn1cc(CCC(=O)NCc2cccc(OC)c2OC)c2ccccc21	3%	18µM*	16µM*	-14	6%
CCC(C)(C)n1nnnc1C(c1ccccc1)N1CCN(C2CCCC2)CC1 (stereo not given)	-17%	3%	-28%	14	10%
CC1(Cc2ccc(F)c(Cl)c2)C(=O)Nc2c(Cl)cccc21 (stereo not given)	?	?	16µM*	25	-20%
CC1CN(N=Cc2ccc([N+](=O)[O-])o2)C(=N)O1 (stereo not given)	-3%	21µM*	18µM*	20	-7%
CCCn1c(/C=N/Nc2nc3ccccc3[nH]2)nc2ccccc21	?	?	?	-52*	?
NC(=O)c1csc(C2OC(CO)C(O)C2O)n1 (stereo not given)	-22%	0.046µM*	0.026µM*	94	-9%
Cc1cc(C)c(C)c(OC(=O)c2sc(Cl)nc2C)c1	-21%	7.3µM*	8.2µM*	-104*	-10%
COc1ccc(OC)c(NC(=O)C2CCCN(S(=O)(=O)c3cccc4nsnc34)C2)c1 (stereo not given)	?	16µM*	16µM*	-2	-6%
O=C(CSc1nnc(-c2ccc(F)cc2)c2ccccc12)Nc1ccccc1Cl	-9%	10%	3%	-8	1%
CCCc1ccc(S(=O)(=O)NCc2nnc(SC)n2C)cc1	?	-6%	-11%	1	20%
Cc1ccc(C)c(N2CCN(C(=S)Nc3ccc4nc(N5CCOCC5)cc(C)c4c3)CC2)c1	-27%	-12%	?	0	-23%
